Hits are enriched below; roughly 19% of the tested compounds scored in any of these assays.
HepG2 viability – qHTS for Inhibitors of TGF-b: Cytotox Counterscreen; Potency, µM (top dose mostly 46.1 µM), without a hit: top-dose activity change, negative = cytotoxicity, usual class: cytotoxic; hit rate 0.76% among 410,000; HepG2 CAGA-GFP viability, ATP luminescence, 18 h; AID 588856, 2011; also: potency is read from the fitted curve at half-maximal effect
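CellTiter-Glo luminescence gave cytotoxicity after 18 hours at 37 degrees C. The cells were HepG2 CAGA-GFP in 1% FBS DMEM, stimulated with 500 pg/mL TGF-beta after compound addition. %Activity was normalised to no-cell wells (complete cell-killing) and DMSO (no toxicity), and curves were fitted and classified.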
TDP1 block – qHTS Assay for Inhibitors of Tyrosyl-DNA Phosphodiesterase (TDP1); Tyrosyl-DNA phosphodiesterase 1 (Homo sapiens), Q9NUW8; Potency, µM (top dose mostly 130 µM), without a hit: at the top dose activity change, negative = inhibition, usual class: inhibitors; recombinant TDP1, AlphaScreen DNA substrate cleavage; hit rate 0.28% among 350,000; also: potency is read from the fitted curve at half-maximal effect; % is scaled to controls: 0 for no effect and ±100 for the full control effect; nearly all actives have a fitted effect of over 40% in size
Target sequence (Q9NUW8 whole entry, looked up): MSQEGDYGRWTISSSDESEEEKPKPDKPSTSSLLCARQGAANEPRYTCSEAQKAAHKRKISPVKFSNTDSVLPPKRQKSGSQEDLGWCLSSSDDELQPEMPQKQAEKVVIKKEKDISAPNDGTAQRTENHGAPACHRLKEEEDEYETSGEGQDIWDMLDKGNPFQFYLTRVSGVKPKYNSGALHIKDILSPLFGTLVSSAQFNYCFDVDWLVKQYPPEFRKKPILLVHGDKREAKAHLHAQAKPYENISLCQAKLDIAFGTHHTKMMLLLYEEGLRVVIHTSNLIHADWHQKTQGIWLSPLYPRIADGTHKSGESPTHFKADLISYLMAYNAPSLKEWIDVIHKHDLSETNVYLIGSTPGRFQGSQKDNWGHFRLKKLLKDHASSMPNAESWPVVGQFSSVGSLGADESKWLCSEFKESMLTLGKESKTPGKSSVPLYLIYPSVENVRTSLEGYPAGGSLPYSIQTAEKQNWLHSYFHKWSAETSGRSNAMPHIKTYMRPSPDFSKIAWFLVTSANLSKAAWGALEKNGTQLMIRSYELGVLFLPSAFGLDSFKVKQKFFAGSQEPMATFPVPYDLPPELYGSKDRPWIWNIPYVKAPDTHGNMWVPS
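Steps: enzyme plus compound, 15 min RT; add biotin/phosphotyrosine-FITC oligonucleotide (15 nM final), react 5 min; add donor/acceptor beads (10 ug/ml final), 10 min; read AlphaScreen. Tdp1 at 1 nM final.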
DT40 TDP1 CPT – qHTS for Inhibitors of human tyrosyl-DNA phosphodiesterase 1 (TDP1): qHTS in cells in presence of CPT; chicken DT40 Tdp1-/-;hTDP1 cells + 20 nM CPT, ATP luminescence, 48 h; hit rate 12% among 420,000; Potency, µM (top dose mostly 46.2 µM), for the others: at the top dose activity change, negative = growth inhibition, most hits filed as inhibitors; also: potency is read from the fitted curve at half-maximal effect; % is scaled to controls: 0 for no effect and ±100 for the full control effect; nearly all actives have a fitted effect of over 55% in size
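Cell growth measured by CellTiter-Glo luminescence after a minimum 48 h, 37 C compound exposure with 20 nM CPT in Tdp1-knockout DT40 cells stably expressing hTDP1, seeded 400/well; qHTS titration format.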
IL1B secr inh – qHTS for Inhibitors of Inflammasome Signaling: IL-1-beta AlphaLISA Primary Screen; THP-1 LPS/ATP IL-1B secretion, AlphaLISA, 16 h; active compounds read low; activity change, % at 57.5 µM; hit rate 4.7% among 360,000; in the data active = activity change below about -50%; inconclusive = mostly about -30% to -49%; also: % is scaled to controls: 0 for no effect and ±100 for the full control effect
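Secreted IL-1B measured by AlphaLISA bead assay after 16 h compound exposure of THP-1 cells; compounds (final up to 57.5 uM) added 1 h before LPS (250 ng/mL) and ATP (1.25 mM) stimulation; lower signal means less secretion.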
TGFb inhibitor – qHTS for Inhibitors of TGF-b | HepG2 CAGA-GFP TGF-b/SMAD3 reporter, GFP fluorescence, 18 h; TGF-beta stimulated, 500 pg/mL final | hit rate 1.2% among 410,000 | Potency, µM (titrated, usually from 46.1 µM), for inactives: at the top dose activity, negative = inhibition, hits mostly inhibitors; also: potency is read from the fitted curve at half-maximal effect; % is scaled to controls: 0 for no effect and ±100 for the full control effect; nearly all actives have a fitted effect of over 65% in size
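GFP signal (ex488/em500-530) from TGF-beta-stimulated HEPG2 CAGA-GFP cells, 500 pg/mL final, 18 h at 37 degrees C in DMEM plus 1% FBS, normalized to unstimulated and DMSO-stimulated controls.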
DT40 TDP1 no CPT – qHTS for Inhibitors of human tyrosyl-DNA phosphodiesterase 1 (TDP1): qHTS in cells in absence of CPT. DT40 Tdp1-/- hTDP1 cells, no CPT, ATP luminescence, 48 h. Potency, µM (doses to about 46.2 µM), for inactives: at the top dose activity change, negative = growth inhibition, most hits filed as inhibitors. hit rate 15% among 420,000; also: potency is read from the fitted curve at half-maximal effect; % is scaled to controls: 0 for no effect and ±100 for the full control effect; nearly all actives have a fitted effect of over 55% in size
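Growth of hTDP1-complemented DT40 Tdp1-knockout cells is measured by ATP luminescence after at least 48 hr compound exposure at 37 °C, with DMSO substituting for the 20 nM CPT used in the parallel screen.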
* hit, by the source's call; ? = inconclusive; . = not tested or not shown; [ ] = another dose, or the depositor's remark. Unless noted, calls follow the shape of the dose curve; as a rule, active = well fitted curve in the direction sought with a large enough effect; inconclusive = small, poorly fitted or top-dose-only effect, or another doubt; inactive = no such curve, though single readings can be large; an effect the other way counts as inactive or inconclusive.

SMILES | HepG2 viability | TDP1 block | DT40 TDP1 CPT | IL1B secr inh | TGFb inhibitor | DT40 TDP1 no CPT
COC(=O)/C=C/c1ccc2c(c1)S(=O)(=O)N(C1CCCC1)[C@H]2CC(=O)OC | -36.4% | . | 0.631µM* | . | ? | ?
NCCCC[C@H](NC(=O)[C@H](CCCN=C(N)N)NC(=O)[C@H](CO)NC(=O)[C@H](CCCN=C(N)N)NC(=O)[C@@H](N)Cc1ccc(O)cc1)C(=O)N[C@@H](Cc1ccc(O)cc1)C(=O)N[C@@H](CO)C(=O)N[C@@H](CO)C(=O)N[C@@H](Cc1c[nH]c2ccccc12)C(=O)N[C@@H](Cc1ccc(O)cc1)C(=O)O | . | 11.5% | . | . | . | .
COc1ccc(CN2CCC(Oc3ccc(C(=O)N4CCCCC4)cc3)CC2)cc1C | -48.9% | -2.5%[56.1 µM] | ? | -53.1* | 0.0% | ?
CC(C)(C)OC(=O)NCCCCCc1nnc(SCc2cccc(F)c2)o1 | -14.6% | . | ? | -9.6 | -23.1% | 9.2µM*
O=C(NC1CC1)c1ccc(NS(=O)(=O)c2ccc(F)cc2)cc1 | 0.9% | . | 3.4% | 14.2 | ? | -21.8%
Cc1ccc(-c2nnn(CC(=O)N(CCN3CCOCC3)C(C(=O)NC(C)(C)C)c3ccco3)n2)cc1 (stereo not given) | -4.7% | 2.5% | 14.8% | -6.0 | -2.2% | -9.2%
CCOC(=O)c1nn(-c2ccc(OC)cc2)c(=O)c2c(N)scc12 | -1.7% | -2.8% | -0.7% | -3.7 | ? | -1.2%
CCCCC[C@H](C)N1C[C@H](COCc2ccccc2)Oc2cc(N3CCC[C@H]3COC)ccc2S1(=O)=O | . | . | ? | 0.0 | . | 18.4µM*
O=c1c2ccccc2nc(-c2ccccc2)n1CCCN1CCOCC1 | -2.9% | 4.2% | -11.0% | -5.7 | 3.1% | -17.6%
CC[C@]12c3[nH]c4cc(-c5ccco5)ccc4c3CCN1C(=O)[C@@H](CC(=O)NCCN1CCOCC1)C[C@@H]2C(=O)N1CCN(C(=O)c2ccco2)CC1 | 5.1% | 1.5%[56.1 µM] | -13.2% | -1.1 | -2.6% | -15.6%
Cc1ccc(-c2noc(CCCC(=O)NCc3ccco3)n2)cc1 | -28.5% | 0.0% | ? | . | ? | 18.4µM*
CC(=O)c1cccc(NC(=O)COC(=O)COc2c(Cl)cc(Cl)c3ccc(C)nc23)c1 | -22.7% | 5.4% | -17.5% | 6.8 | 14.4% | ?
COc1cccc(C=NNc2nc3ccccc3s2)c1OC | -8.6% | . | 1.8% | 25.4 | -4.0% | ?
COc1ccc(OC)c(Nc2cc(C(=O)NCCCN3CCOCC3)c3ccccc3n2)c1 | -17.2% | 5.7% | ? | -62.8* | 0.2% | 23.1µM*
CC1CCN(CC(O)Cn2c3ccccc3c3ccccc32)CC1 (stereo not given) | 4.8% | 3.0% | -22.8% | -62.5* | -0.3% | ?
COC(=O)[C@H](Cc1ccccc1)N(Cc1ccc(C)cc1)S(C)(=O)=O | -31.4% | . | ? | . | -9.8% | ?
COc1ccc(NC(=O)c2cnc(N3CCOCC3)c3ccccc23)cc1OC | 1.1% | 4.4% | ? | . | -8.6% | ?
CCc1ccccc1NC(=O)C1CCN(S(=O)(=O)c2ccc(N3CCCC3=O)cc2)CC1 | 4.4% | . | -27.6% | -7.9 | 2.8% | -37.9%
Cc1ccc(Cn2c(SCC(=O)N3CC(=O)Nc4ccccc43)nc3ccccc3c2=O)cc1 | -3.7% | 2.7% | ? | 0.0 | -20.9% | ?
CCc1cccc(NC(=O)Cn2c(=O)n(Cc3ccccc3)c(=O)c3c2c2cc(OC)ccc2n3C)c1 | -12.4% | -2.8% | ? | . | 0.0% | ?
O=[N+]([O-])c1cc(C(F)(F)F)ccc1NCCc1c[nH]c2ccccc12 | -93.5% | 1.8% | -25.5% | -96.3* | ? | ?
O=C(Cc1nnc(-c2nc3ccccc3[nH]2)o1)Nc1cc(C(F)(F)F)ccc1Cl | . | 0.9% | . | . | . | .
O=S(=O)(c1ccc2nc(SCc3cccc(Cl)c3)[nH]c2c1)N1CCOCC1 | . | 5.6% | ? | -17.0 | 0.0% | ?
O=C(C1=C(c2ccccc2)C(=O)c2ccccc2C1=O)c1ccccc1 | 10µM* | 2.6% | 2.06µM* | -103.8* | 5.62µM* | 2.91µM*
COc1ccccc1CNc1nc(NCCNC(C)=O)c2sccc2n1 | -12.8% | . | ? | 86.8 | 32.9% | ?
SMILES | HepG2 viability | TDP1 block | DT40 TDP1 CPT | IL1B secr inh | TGFb inhibitor | DT40 TDP1 no CPT
COc1ccc(C)cc1NC(=O)N1CCN(c2cc(-c3noc(C)n3)ccc2C)CC1 | -13.8% | 0.0% | ? | . | ? | 23.1µM*
COc1ccc(-c2ccc3c(c2)S(=O)(=O)c2cccc(C(=O)N4CCN(C5CCCCC5)CC4)c2C3=O)cc1OC | -15.3% | 4.6% | 18.4µM* | -18.3 | 1.8% | ?
O=C(Nc1ccc(Cl)cc1)Nc1nnc(CSCc2ccccc2)s1 | -3.8% | -3.0% | 16.4µM* | -3.3 | -4.3% | 18.4µM*
CC(=O)C1=C(C)NC(SCC(=O)c2ccc(F)cc2)=C(C#N)C1c1ccco1 (stereo not given) | -34.2% | -2.0% | ? | -84.6* | -15.6% | ?
CC(c1ccccc1)n1c(SCC(=O)N2CC(=O)Nc3ccccc32)nc2ccccc2c1=O (stereo not given) | 1.3% | 5.3% | 25.9µM* | -2.9 | ? | 20.6µM*
COc1cccc(CN=c2c([N+](=O)[O-])nn(-c3ccccc3C)n2O)c1 | -29.3% | 2.6% | 23.1µM* | 8.8 | -16.7% | ?
CN(C(=O)COC(=O)CCC(=O)c1ccc(Cl)cc1)c1c(N)n(Cc2ccccc2)c(=O)[nH]c1=O | -14.4% | -1.3% | -10.0% | 3.1 | -1.9% | 18.4µM*
CCOC(=O)C1=C(CN2CCN(C(=O)c3ccco3)CC2)NC(=O)NC1c1ccc(Cl)cc1 (stereo not given) | 0.6% | 5.8% | ? | -10.6 | -12.2% | ?
COc1ccc2c(c1)C(=NNC(=O)c1ccccn1)c1cc(OC)ccc1-2 | -32.6% | 1.8% | 4.61µM* | -8.1 | 0.0% | 2.59µM*
O=[N+]([O-])c1ccc(N2CCN(c3cccc(Cl)c3)CC2)nc1 | 2.2% | . | -24.4% | -14.9 | 12.1% | 2.6%
CC1(c2ccc(Cl)cc2)NC(=O)N(CC(=O)N2CCc3ccccc32)C1=O (stereo not given) | -11.2% | -0.1% | 25.9µM* | 13.0 | -16.8% | ?
Cc1ccc(C2CC(=O)Nc3c2c(C)nn3-c2nc(C)cc(C)n2)c(C)c1 (stereo not given) | 4.1% | 2.6% | -14.5% | . | 8.7% | -24.7%
CCOC(=O)c1ccc2nc(C)c(CCC(C)=O)c(Cl)c2c1 | 2.3% | -6.7% | -8.0% | 3.9 | 6.3% | -1.6%
COc1cc(OC)c(NC(=O)c2cc(C(C)=O)n3ccccc23)cc1Cl | -29.8% | 2.6% | 7.31µM* | . | 1.3% | ?
COc1ccc(C2=C(N)c3ccccc3C2=O)cc1 | -37.2% | -7.3% | ? | -8.2 | -0.7% | ?

Screens: PubChem BioAssay, National Center for Advancing Translational Sciences (NCATS)
